Compound activity from PubChem BioAssay.
The list is not random: actives were taken first. Their share in the collection is about 11%.
HEK cytotox = Cytotoxic Profiling in HEK 293 Cell Line of Diverse Libraries Using Quantitative High-Throughput Screening. HEK 293 viability, ATP luminescence (CellTiter-Glo), 48-72 h. Potency, µM (doses to about 115 µM), for inactives: top-dose activity change, negative = cytotoxicity, hits mostly inhibitors. 94,000 tested, 6.6% active. AID 1345083, 2018; note: nearly all actives have a fitted effect of over 60% in size
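CellTiter-Glo luminescence (cellular ATP) was read after 48 or 72 hr of compound exposure at 37 degree Celsius. Cells were HEK 293 plated at 250 cells/well.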
NPR1 antag = Natriuretic polypeptide receptor (hNpr1) antagonism - Primary qHTS; Atrial natriuretic peptide receptor 1 (Homo sapiens), P16066; HEK293 hNpr1 GloSensor cGMP, ANP-stimulated luminescence; Potency, µM (top dose mostly 46.3 µM), for inactives: at the highest dose activity change, negative = inhibition, usual class: inhibitors; 76,000 tested, 1.6% active; calls by dose curve; note: nearly all actives have a fitted effect of over 60% in size
Target sequence (P16066 whole entry, looked up): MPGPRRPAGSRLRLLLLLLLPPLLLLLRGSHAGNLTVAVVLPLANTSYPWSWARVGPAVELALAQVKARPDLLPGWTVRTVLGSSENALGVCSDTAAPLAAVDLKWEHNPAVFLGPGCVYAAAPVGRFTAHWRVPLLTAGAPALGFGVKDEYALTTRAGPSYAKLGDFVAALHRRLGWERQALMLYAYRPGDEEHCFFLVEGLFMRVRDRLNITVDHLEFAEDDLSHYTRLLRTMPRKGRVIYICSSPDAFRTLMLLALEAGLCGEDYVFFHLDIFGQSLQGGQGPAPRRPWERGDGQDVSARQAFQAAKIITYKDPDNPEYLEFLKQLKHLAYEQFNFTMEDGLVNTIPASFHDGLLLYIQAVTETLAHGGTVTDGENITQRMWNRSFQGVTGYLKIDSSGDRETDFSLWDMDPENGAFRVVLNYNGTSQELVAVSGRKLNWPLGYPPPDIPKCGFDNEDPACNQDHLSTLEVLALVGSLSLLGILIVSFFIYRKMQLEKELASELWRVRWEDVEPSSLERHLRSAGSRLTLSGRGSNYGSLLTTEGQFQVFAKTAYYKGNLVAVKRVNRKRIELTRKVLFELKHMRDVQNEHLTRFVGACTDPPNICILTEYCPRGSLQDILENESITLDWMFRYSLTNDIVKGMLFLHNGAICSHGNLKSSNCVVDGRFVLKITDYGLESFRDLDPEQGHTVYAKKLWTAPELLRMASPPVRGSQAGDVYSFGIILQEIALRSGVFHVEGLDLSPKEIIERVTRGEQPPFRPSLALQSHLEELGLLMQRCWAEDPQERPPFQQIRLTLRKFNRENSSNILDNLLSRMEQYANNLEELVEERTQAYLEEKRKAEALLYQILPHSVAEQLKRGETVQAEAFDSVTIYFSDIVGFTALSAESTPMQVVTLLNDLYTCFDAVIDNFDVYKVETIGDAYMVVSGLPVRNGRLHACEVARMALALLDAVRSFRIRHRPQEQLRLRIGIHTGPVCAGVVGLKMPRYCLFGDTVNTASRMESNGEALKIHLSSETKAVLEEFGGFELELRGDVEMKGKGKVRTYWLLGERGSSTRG
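HEK293 cells stably expressing human Npr1 and cGMP GloSensor pGS-40F, loaded 2 h with 2% GloSensor reagent, given compound 30 min at room temperature. Luminescence read before and 20 min after 0.1 nM hNppA.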
NIH3T3 tox = Cytotoxic Profiling in NIH 3T3 Cell Line of Diverse Libraries Using Quantitative High-Throughput Screening | Potency, µM (doses to about 96.7 µM), for the others: at the highest dose activity change, negative = cytotoxicity, actives largely listed as inhibitors | 94,000 tested, 4.3% active | NIH 3T3 viability, CellTiter-Glo ATP luminescence, 48-72 h; note: nearly all actives have a fitted effect of over 55% in size
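Viability of NIH 3T3 cells after 48 or 72 hr compound treatment at 37 °C was assessed by CellTiter-Glo, with luminescence imaged following a 10 min room-temperature step.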
Luciferase inh = Firefly luciferase inhibition profiling of diverse chemical library using quantitative high-throughput screening. Luciferin 4-monooxygenase (Photinus pyralis), P08659. purified P. pyralis luciferase, luminescence, biochemical. Potency, µM (titrated, usually from 115 µM), actives largely listed as inhibitors. 76,000 tested, 2.5% active. AID 1347043, 2019; note: nearly all actives have a fitted effect of over 65% in size
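Purified 10nM P. pyralis luciferase with 10uM D-luciferin and 10uM ATP in 50mM Tris acetate pH 7.5, 10mM Mg acetate, 0.01% Tween-20, 0.05% BSA. qHTS titration; luminescence read by CCD imager.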
The depositor's hits bear a star; i = inactive; ? = inconclusive; . = no result given; [ ] = remark or other dose. Unless noted, calls come from the whole dose curve; as a rule, active = well fitted curve in the direction sought with a large enough effect; inconclusive = small, poorly fitted or top-dose-only effect, or another doubt; inactive = no such curve, though single readings can be large; an effect the other way counts as inactive or inconclusive. % is set by controls: 0 for no effect and ±100 for the full control effect; potency is the fitted concentration of half-maximal effect.

SMILES	HEK cytotox	NPR1 antag	NIH3T3 tox	Luciferase inh
O=C1OCCCN1CCNC(=O)[C@@]12CNC[C@@H]1CN(Cc1ccccc1)C2	?	4%	-11%	i
Cc1cccc(S(=O)(=O)N2C[C@@H]3CCCN4CCC[C@@H]([C@H]34)[C@H]2CCCC(=O)N2CCOCC2)c1	-3%	1%	i	i
COc1ccc(C(=O)Nc2ncc(-c3ccc(OC)nc3)c3c2OCC3)cc1	-21%[172 µM]	-11%[70.6 µM]	?	?
COc1ccc(-c2nc(C(C)C)nc3c2CCN([S+](=O)([O-])c2ccc(C)cc2)CC3)cc1	i	2%	-11%	i
COCCNC(=O)[C@H]1C[C@H](Oc2ccccc2)CN1Cc1ccc2[nH]ccc2c1	10µM*	-4%	?	i
COc1cccc(Nc2ncc3c(n2)C(C)(C(=O)NCc2ccc4c(c2)OCO4)CC3)c1 (stereo not drawn)	32µM*	?	?	i
Cc1ccccc1N1CCCN(Cc2cccc(CCN)c2)CC1	28µM*	-4%	?	i
CCOc1ccccc1NC(=O)N1CCCC(c2noc(COc3ccccc3)n2)C1 (stereo not drawn)	?	-14%	?	i
Cc1cc(C)n(C2CCN(c3nccc(-c4ccccn4)n3)C2)n1 (stereo not drawn)	-26%	-14%	-24%	45µM*
O=C(C[C@@H]1CCNC[C@@H]1Cc1cc(CSc2ccccc2)on1)NC1CC1	-26%[172 µM]	4%[70.6 µM]	-28%[174 µM]	i
O=C(NCC1CCCCCC1)c1nc2cccnc2n(CCc2ccccc2)c1=O	?	.	35µM*	.
COc1ccc(C(C)C)cc1CN1CCCC(CNC(C)=O)C1 (stereo not drawn)	-28%	3%	-5%	i
COc1ccc(Cl)cc1-c1ncc2c(n1)OCCN(c1ccccc1)C2=O	4%[172 µM]	5%[70.6 µM]	40µM*	?
O=C(Cc1ccc(Cl)cc1)NC1CCN(c2cc(C(F)(F)F)ncn2)CC1	?	?	-24%	i
COc1cccc(-c2cnc3n[nH]c(-c4ccc5c(c4)OCO5)c3n2)c1	?	-11%[70.6 µM]	50µM*	i
COc1ccc(C(=O)N2CCCC(n3cc(-c4nc(C)no4)nn3)C2)cc1F (stereo not drawn)	-5%	0%	-20%	i
COc1ccc(-c2ccccc2NC(=O)C2CCCN(Cc3c(O)cccc3OC)C2)cc1 (stereo not drawn)	20µM*	?	?	i
CC1(CNc2ccccc2)COc2ccc(C(=O)N3CCN(c4ccccn4)CC3)cc2N1 (stereo not drawn)	?	?	?	i
O=C1CCN(S(=O)(=O)c2ccc3c(c2)CCC3)CCCC(c2nc(-c3cccnc3)no2)CCN1 (stereo not drawn)	35µM*	3%	?	i
CN1c2cc(C(=O)NCc3ccccc3Br)ccc2C(=O)N2CCCC21 (stereo not drawn)	?	0%	-26%	i
Cc1ccsc1C(=O)N1CCCN(c2cc(-c3ccc(Cl)cc3)[nH]n2)CC1	32µM*	?	?	i
COCCn1c(=O)n([C@H]2CCCN(C(=O)Cc3cccc(F)c3)C2)c2ncccc21	i	7%	3%	i
CC(=O)NC1CCCN(Cc2cccc(-c3ccc(C)c(Cl)c3)c2)C1 (stereo not drawn)	20µM*	.	35µM*	.
COc1ccc(CN2CCNc3cnc(Oc4ccccc4)cc3C2)cc1O	63µM*	-4%[70.6 µM]	?	i
CNC(=O)CCn1ncc2cc(OC3CCc4cccc(-c5cccc(CO)c5)c43)ccc21 (stereo not drawn)	79µM*	-1%[70.6 µM]	?	?
SMILES	HEK cytotox	NPR1 antag	NIH3T3 tox	Luciferase inh
COc1ccc(CN2CCC(CO)(CN3CCCC3)CC2)cc1C	89µM*	-1%	?	i
COc1ccc(-c2nc(C)nc3c2CN(C(=O)C(C)(C)C)CC3)cc1	-23%[172 µM]	.	-22%[138 µM]	.
Cc1noc2c(NC3CCC(O)CC3)cc(-c3cccnc3)nc12 (stereo not drawn)	-18%[172 µM]	8%[70.6 µM]	25µM*	i
COc1ccc(Nc2ccnc(N3CCC(C(=O)NCC4CC4)CC3)n2)cc1	?	.	40µM*	.
Cc1cc(C)cc(-c2ccc(CN3CCCC(N[S+](=O)([O-])c4ccccc4)C3)cc2)c1 (stereo not drawn)	45µM*	.	?	.
CCCc1noc(-c2nnn3c2COC(c2ccc(OC)cc2)C3)n1 (stereo not drawn)	-9%	-30%	-15%	i
COc1cccc(CNC(=O)C2CCN(c3nccc(Nc4ccccc4OC)n3)CC2)c1	?	.	40µM*	.
O=C(COc1ccccc1)N1CCC2(CC1)NC(=O)N(c1ccccc1Cl)N2	?	1%	?	i
O=C(NC1CCCN(Cc2ccc(-c3cncnc3)cc2)C1)c1ccccn1 (stereo not drawn)	?	.	-4%	.
COCCn1cc2c3c(cccc31)CN(C(=O)CCCc1ccccc1)CC2	?	-29%	?	i
O=C(c1ccncc1)N1CCC2(CC1)NCCc1c2[nH]c2ccccc12	-20%	0%	-25%	i
O=C(N[C@H]1CCN2C(=O)c3cc(-c4cccc(C(F)(F)F)c4)ccc3NC(=O)[C@@H]2C1)c1ccncc1	40µM*	-2%	?	i
O=C(NCc1ccc(Cl)cc1)c1ccc2nc(-c3ccnc(Cl)c3)oc2c1	1%[172 µM]	.	?	.
OCc1ccc(CN2C[C@H](O)C[C@H]2c2nc(-c3ccc(F)cc3)no2)o1	1%[172 µM]	5%[70.6 µM]	i	45µM*
CN(Cc1ccc(-n2cccn2)cc1)Cc1nc(Cc2cccc(F)c2)no1	?	2%	-20%	i
COc1ccccc1-c1cnc(Nc2ccc(CN3CCN(C)CC3)cc2)c2c1CCO2	35µM*	-11%[70.6 µM]	25µM*	?
COc1ccc(F)cc1-c1cccc(C(=O)NCCNC(C)=O)c1	-25%[172 µM]	.	?	.
COc1ccc(CNC(=O)C2CCCN(c3nccc(Nc4ccc(C)cc4)n3)C2)cc1 (stereo not drawn)	10µM*	.	?	.
Cc1cccc(-c2noc([C@@H]3Cc4nc[nH]c4CN3C(=O)NC3CCCCC3)n2)c1	?	-5%[70.6 µM]	71µM*	40µM*
COc1cccc(N2C(=O)NC(=NC3CCCCC3)C23CCN(C(=O)c2ccc(C(F)(F)F)cc2)CC3)c1	-27%	.	-23%	.
Cc1c(-c2ccccc2F)[nH]c2ccc(CNC(=O)C3CCNC3)cc12 (stereo not drawn)	?	-18%	?	20µM*
